For six compounds, composite z-score and z-score results are on record in PubChem BioAssay.

The structures appear in SMILES notation. The source made the active and inactive calls.

The nature of assay [1]: small molecules captured by biotinylated probe aFSTL3 – biochemical, small-molecule microarray, fluorescence 635/667, stem cell growth factor project, primary screen (AID 1064).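 Further: measures binding of the biotinylated anti-FSTL3 antibody to printed compounds.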 The following applies: higher = more signal.
Assay [2] in a line: binders from COS7 lysate, DM2A8 probe, primary screen, torsin A project, cell lysate, small-molecule microarray, fluorescence 635/667 (AID 1065). The following applies: higher = more signal, COS7 lysate expressing mutant human TOR1A.
Assay [3] can be described thus: small molecules captured by biotinylated probe aFGF2 – biochemical, small-molecule microarray, fluorescence 635/667, stem cell growth factor project, primary screen (AID 1067).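 Further: measures binding of biotinylated aFGF2 protein to printed compounds on slides; z-score merges feature fluorescence and signal-to-noise across triplicate slides.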 The conditions noted are these: higher = more signal.
Assay [4] can be described thus: small molecules captured by biotinylated probe aFGF10 – biochemical, small-molecule microarray, fluorescence 635/667, stem cell growth factor project, primary screen (AID 1071).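 Further: score merges 667 nm spot intensity and signal to noise from triplicate slides.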 The conditions noted are these: higher = more signal.
Assay [5] concerns the target Neurogenic locus notch homolog protein 2 (Homo sapiens) (UniProt Q04721). Kind of assay: small molecules binding Notch2 protein – biochemical, small-molecule microarray, 635 nm fluorescence, stem cell growth factors, primary screen (AID 1073). The conditions noted are these: higher = more signal.
The target of assay [6] is Pro-neuregulin-1, membrane-bound isoform (Homo sapiens) (UniProt Q02297). Kind of assay: small molecules binding neuregulin-1 protein – biochemical, small-molecule microarray, fluorescence 635/667, psychiatric disease protein project, primary screen (AID 1075).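 Further: score combines 667 nm spot fluorescence with signal to noise.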 The conditions noted are these: NRG1 binding, 635 nm fluorescence, higher = more signal.
Assay [7] concerns Neuregulin-1 EGF-like domain. Kind of assay: small molecules binding NRG1 EGF domain – biochemical, small-molecule microarray, 635 nm fluorescence, primary screen (AID 1081).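 Further: binding of the protein to compounds printed on small-molecule microarray slides.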 The following applies: higher = more signal.
A short description of assay [8]: FRG1 expression reporter modulators in myotubes – cell-based, C2C12 myotubes, firefly/Renilla luciferase, luminescence, FRG1 inhibition for FSHD, primary screen (AID 1084). The following applies: FRG1 promoter luciferase, higher = more signal, called active from +8 up or from −8 down.
Assay [9] can be described thus: small molecules captured by biotinylated probe aFST – biochemical, small-molecule microarray, fluorescence 635/667, stem cell growth factor project, primary screen (AID 1086).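 Further: score merges 667 nm fluorescence with signal-to-noise of each printed compound spot.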 The following applies: higher = more signal.
Assay [10] in a line: binders of probe aHhip on microarray, primary screen, stem cell growth factor project, biochemical, small-molecule microarray, fluorescence 635/667 (AID 1087).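 Further: score merges spot fluorescence at 667nm with spot signal to noise ratio.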 The conditions noted are these: higher = more signal.
In assay [11] the test system is PRMT1 (protein arginine N-methyltransferase 1). Kind of assay: small molecules binding arginine methyltransferase PRMT1 – biochemical, small-molecule microarray, 635 nm fluorescence, primary screen (AID 1088).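 Further: binding of Prmt1 protein to compounds spotted on small-molecule microarray slides.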 The conditions noted are these: higher = more signal.
A short description of assay [12]: growth effects on S. cerevisiae YJM789 – YJM789 clinical isolate, OD600, 24 h, basal, primary screen (AID 1089).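 Further: growth of clinical yeast isolate S. cerevisiae YJM 789 seeded 1000 cells per well; test concentration not given here.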 The conditions noted are these: higher = more signal, called active from +8 up or from −8 down.
Assay [13] is described as follows: S. pombe growth modifiers, basal conditions – strain 972, OD600, 24 h, no modulator, primary screen (AID 1090).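 Further: basal condition with compound alone and no growth modifier present; test concentration not given here.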 The following applies: S. pombe 972 growth, higher = more signal, called active from +8 up or from −8 down.
Assay [14] can be described thus: budding yeast growth modifiers under rapamycin – strain BY4716, OD600, 96 h, primary screen (AID 1091). Further: test concentration not given here. The following applies: S. cerevisiae BY4716 + rapamycin, higher = more signal, called active from +8 up or from −8 down.
For assay [15], the target named is Torsin-1A-interacting protein 2 (Homo sapiens) (UniProt Q8NFQ8). Kind of assay: small molecules binding lysate-expressed LULL1 – cell lysate, human LULL1 lysate, 635/667 nm fluorescence, primary screen (AID 1092).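 Further: probe is lysate of COS7 cells overexpressing human LULL1; score merges per-feature 667 nm fluorescence with signal-to-noise.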 The following applies: small-molecule microarray, hLULL1 lysate binding, 635 nm fluorescence; higher = more signal.
A short description of assay [16]: optical density change of DRC41 E. coli – strain DRC41, OD650, 24 h, E. coli filamentation project, primary screen (AID 1093).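 Further: MC1000 strain lacking acrAB efflux and sulA so SOS filamentation is blocked; test concentration not given here.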 The following applies: E. coli DRC41 growth, higher = more signal, called active from +8 up or from −8 down.
Assay [17] can be described thus: probe aLefty2 binding to arrayed compounds – biochemical, biotinylated probe, 635/667 nm fluorescence, primary screen (AID 1094).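 Further: score merges spot fluorescence near 667 nm with spot signal-to-noise ratio.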 The following applies: small-molecule microarray, higher = more signal.
Assay [18] relates to Noggin (protein binding on small-molecule microarray). Kind of assay: small molecules binding Noggin protein – biochemical, 635/667 nm fluorescence, primary screen (AID 1095).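 Further: score merges 667 nm feature fluorescence with signal to noise over triplicate slides.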 The following applies: 635 nm fluorescence, higher = more signal.
Assay [19] deals with Neurogenic locus notch homolog protein 3 (Homo sapiens) (UniProt Q9UM47). Kind of assay: small molecules binding NOTCH3 protein – biochemical, 635/667 nm fluorescence, primary screen (AID 1096). The following applies: small-molecule microarray, 635 nm fluorescence, higher = more signal.
The nature of assay [20]: probe aEGFR binding to arrayed compounds – biochemical, biotinylated probe, 635/667 nm fluorescence, primary screen (AID 1097).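 Further: probe is a biotinylated anti-EGFR antibody binding compounds printed on slides; score combines fluorescence near 667 nm and signal to noise of each spot.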 The conditions noted are these: small-molecule microarray, higher = more signal.

Chain of Torsin-1A-interacting protein 2 (Homo sapiens) (Q8NFQ8 whole entry, looked up): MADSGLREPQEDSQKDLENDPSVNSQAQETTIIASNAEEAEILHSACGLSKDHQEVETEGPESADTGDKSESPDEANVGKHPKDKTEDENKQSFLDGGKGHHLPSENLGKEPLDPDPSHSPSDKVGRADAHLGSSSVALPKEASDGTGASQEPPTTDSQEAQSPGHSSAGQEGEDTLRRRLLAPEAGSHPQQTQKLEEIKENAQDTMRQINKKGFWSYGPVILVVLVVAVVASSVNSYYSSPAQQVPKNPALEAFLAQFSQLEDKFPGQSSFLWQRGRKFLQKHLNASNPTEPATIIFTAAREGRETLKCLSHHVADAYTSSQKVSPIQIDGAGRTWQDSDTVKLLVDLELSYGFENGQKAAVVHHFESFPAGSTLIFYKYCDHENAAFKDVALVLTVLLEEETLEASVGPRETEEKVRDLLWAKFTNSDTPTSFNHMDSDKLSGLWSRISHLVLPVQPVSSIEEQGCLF
Chain of Pro-neuregulin-1, membrane-bound isoform (Homo sapiens) (Q02297 whole entry, looked up, the tested form may be a part, canonical isoform): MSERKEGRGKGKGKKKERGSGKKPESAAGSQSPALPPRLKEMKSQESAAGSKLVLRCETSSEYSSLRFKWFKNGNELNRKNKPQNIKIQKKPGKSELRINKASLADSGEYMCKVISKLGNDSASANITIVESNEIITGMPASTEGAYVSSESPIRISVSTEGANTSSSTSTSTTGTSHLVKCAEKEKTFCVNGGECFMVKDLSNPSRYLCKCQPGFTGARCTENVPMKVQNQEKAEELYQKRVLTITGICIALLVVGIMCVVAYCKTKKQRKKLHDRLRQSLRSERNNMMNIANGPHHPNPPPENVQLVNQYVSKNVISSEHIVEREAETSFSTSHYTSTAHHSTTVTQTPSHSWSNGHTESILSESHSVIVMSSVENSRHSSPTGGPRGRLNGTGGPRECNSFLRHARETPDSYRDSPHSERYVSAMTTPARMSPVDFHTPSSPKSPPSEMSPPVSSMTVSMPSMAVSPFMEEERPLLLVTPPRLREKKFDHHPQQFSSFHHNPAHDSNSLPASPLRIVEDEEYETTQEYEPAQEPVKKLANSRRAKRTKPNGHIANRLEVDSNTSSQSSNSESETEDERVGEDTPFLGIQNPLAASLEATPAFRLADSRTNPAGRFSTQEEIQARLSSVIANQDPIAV
Chain of Neurogenic locus notch homolog protein 2 (Homo sapiens) (Q04721 whole entry, looked up, canonical isoform): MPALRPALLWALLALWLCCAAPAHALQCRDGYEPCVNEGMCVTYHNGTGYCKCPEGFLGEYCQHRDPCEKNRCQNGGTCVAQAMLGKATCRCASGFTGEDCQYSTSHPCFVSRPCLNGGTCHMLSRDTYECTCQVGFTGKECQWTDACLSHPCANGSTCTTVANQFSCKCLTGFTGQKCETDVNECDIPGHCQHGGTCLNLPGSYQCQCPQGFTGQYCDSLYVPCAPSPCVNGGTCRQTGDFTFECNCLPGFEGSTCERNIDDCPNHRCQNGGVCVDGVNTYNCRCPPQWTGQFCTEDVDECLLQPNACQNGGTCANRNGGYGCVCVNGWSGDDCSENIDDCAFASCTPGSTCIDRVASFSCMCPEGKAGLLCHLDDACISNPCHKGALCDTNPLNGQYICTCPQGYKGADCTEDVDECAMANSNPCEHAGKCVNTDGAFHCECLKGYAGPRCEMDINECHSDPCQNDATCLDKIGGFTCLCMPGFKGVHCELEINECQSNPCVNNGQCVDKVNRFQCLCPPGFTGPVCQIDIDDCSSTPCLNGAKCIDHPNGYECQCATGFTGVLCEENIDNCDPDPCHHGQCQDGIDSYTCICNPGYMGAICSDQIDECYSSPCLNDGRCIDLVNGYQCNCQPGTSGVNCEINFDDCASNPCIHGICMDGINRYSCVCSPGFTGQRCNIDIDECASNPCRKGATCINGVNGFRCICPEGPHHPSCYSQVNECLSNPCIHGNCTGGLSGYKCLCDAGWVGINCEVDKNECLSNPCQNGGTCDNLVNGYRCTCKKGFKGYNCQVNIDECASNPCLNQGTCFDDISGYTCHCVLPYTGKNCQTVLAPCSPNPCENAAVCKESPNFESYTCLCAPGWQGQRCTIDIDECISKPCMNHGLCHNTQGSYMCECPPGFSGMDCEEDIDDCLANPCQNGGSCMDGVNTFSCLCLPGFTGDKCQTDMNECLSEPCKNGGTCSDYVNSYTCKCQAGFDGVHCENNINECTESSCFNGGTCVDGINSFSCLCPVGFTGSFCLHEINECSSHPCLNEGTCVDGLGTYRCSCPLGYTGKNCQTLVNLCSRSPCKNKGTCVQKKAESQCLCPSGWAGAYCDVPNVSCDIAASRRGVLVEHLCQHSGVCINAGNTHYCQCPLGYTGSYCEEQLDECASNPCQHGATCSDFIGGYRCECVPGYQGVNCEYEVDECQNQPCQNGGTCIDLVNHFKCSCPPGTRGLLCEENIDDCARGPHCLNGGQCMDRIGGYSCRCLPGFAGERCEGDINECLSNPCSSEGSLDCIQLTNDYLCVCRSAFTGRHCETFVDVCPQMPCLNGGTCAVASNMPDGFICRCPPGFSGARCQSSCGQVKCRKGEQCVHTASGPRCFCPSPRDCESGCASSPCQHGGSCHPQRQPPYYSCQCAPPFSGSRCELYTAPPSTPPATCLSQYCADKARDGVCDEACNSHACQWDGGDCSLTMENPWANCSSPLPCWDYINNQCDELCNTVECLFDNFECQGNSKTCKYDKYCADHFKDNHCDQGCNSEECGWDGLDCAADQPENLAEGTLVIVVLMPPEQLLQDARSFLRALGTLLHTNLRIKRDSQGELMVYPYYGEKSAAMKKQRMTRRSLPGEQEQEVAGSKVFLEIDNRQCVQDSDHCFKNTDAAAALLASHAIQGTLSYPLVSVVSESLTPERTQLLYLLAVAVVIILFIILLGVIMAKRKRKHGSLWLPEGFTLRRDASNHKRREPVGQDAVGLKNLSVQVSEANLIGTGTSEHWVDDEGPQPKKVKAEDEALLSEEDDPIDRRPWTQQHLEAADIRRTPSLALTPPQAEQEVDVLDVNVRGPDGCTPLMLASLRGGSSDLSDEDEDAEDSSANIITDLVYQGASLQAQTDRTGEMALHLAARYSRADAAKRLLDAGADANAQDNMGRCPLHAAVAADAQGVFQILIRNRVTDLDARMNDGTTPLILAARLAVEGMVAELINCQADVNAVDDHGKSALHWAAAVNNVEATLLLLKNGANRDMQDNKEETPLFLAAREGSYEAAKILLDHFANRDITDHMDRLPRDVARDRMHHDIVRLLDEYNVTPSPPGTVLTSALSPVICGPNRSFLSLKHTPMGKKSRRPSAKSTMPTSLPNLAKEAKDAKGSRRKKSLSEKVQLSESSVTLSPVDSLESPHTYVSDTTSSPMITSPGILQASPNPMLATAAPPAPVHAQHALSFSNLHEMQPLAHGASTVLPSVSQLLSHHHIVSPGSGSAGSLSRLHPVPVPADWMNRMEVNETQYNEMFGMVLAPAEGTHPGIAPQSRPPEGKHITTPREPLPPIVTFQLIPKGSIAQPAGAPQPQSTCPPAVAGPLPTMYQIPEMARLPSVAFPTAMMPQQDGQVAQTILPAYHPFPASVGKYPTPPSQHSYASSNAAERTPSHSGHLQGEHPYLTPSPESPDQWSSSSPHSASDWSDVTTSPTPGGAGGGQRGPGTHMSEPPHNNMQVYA

On to `CCCC[C@H]1OB(O)C[C@H]2C1=C(C)C[C@H]1C(=O)N(C)C(=O)[C@H]12`, for which the composite z-score in assay [1] is -0.626; in assay [2] it was 0.441; in assay [3], -0.0562; in assay [4], 0.719; in [5] it was 1.09; in [6], 0.053. Also, the composite z-score in assay [7] was 0.938; in assay [9] it was 0.349; in [10], -0.156; in assay [11], 0.95; in assay [15], 1.2; in assay [17] it was -0.166. The composite z-score in assay [18] was 0.622; in assay [19], 0.959; in assay [20], -0.12. For the same compound, the z-score in assay [8] was -0.252 (inactive); in assay [12], -0.334 (inactive); in assay [13], -0.698 (inactive); in assay [14], -0.762 (inactive); in assay [16], -0.889 (inactive).
On to `CCOC(=O)NN=C1C[C@@H](O)[C@@H](O)[C@@H]2[C@@H]3C(=O)N(C(C)(C)C)C(=O)[C@@H]3CC[C@@H]12`, for which the composite z-score in [1] was -0.295; in assay [2], 0.721; in [3], 0.0014; in [4] it was 0.177; in assay [5], 0.394; in [6] it was -0.904. In addition, the composite z-score in assay [7] was -1.83; in assay [9], 0.577; in assay [10], -0.0994; in assay [11], -0.172; in assay [15], -0.786; in [17], -0.0569. Moreover, the composite z-score in assay [18] is 0.261; in assay [19], -0.861; in assay [20], 0.0021. In addition, the z-score was -0.0445 (inactive) in assay [8]; -1.04 (inactive) in [12]; 0.213 (inactive) in assay [13]; -0.626 (inactive) in assay [14]; 0.572 (inactive) in [16].
With `CO[C@H]1O[C@H](CO)[C@@H](OC(=O)Nc2ccc3c(c2)OCO3)[C@H](OC(=O)Nc2ccccc2-c2ccccc2)[C@@H]1OC(=O)Nc1ccccc1-c1ccccc1`, the composite z-score is 0.0442 in [1]; -0.029 in [2]; -0.0238 in [3]; 1.13 in assay [4]; 1.57 in assay [5]; 0.985 in assay [6]. Further, the composite z-score amounted to 1.17 in [7]; 0.626 in assay [9]; 0.151 in assay [10]; 1.54 in assay [11]; 3.27 in assay [15]; 0.0427 in assay [17]. The figures for the composite z-score in assay [18], in assay [19] and in [20] were 0.943, 1.07 and -0.0179, respectively. In addition, the z-score in assay [8] was 1.36 (inactive); in [12] it was 2.12 (inactive); in assay [13] it was 1.8 (inactive); in assay [14] it was 0.91 (inactive); in [16], 0.39 (inactive).
`CCOC(=O)CCN1C(=O)[C@H]2[C@H]3[C@H](O)[C@H](O)CC(=NOC[C@@H](O)COCc4ccco4)[C@@H]3CC[C@H]2C1=O`: the composite z-score in assay [1] is 0.545; in assay [2] it was 0.457; in [3], 0.0166; in assay [4], 0.484; in [5], -0.328; in assay [6], -0.21. The composite z-score in assay [7] is 0.486; in [9], 0.356; in [10] it was -0.134; in assay [11], 0.163; in assay [15], 0.545; in assay [17], 0.0814. The composite z-score was -0.298 in assay [18], -0.62 in assay [19] and -0.0764 in assay [20]. For the same compound, the z-score in assay [8] was -0.124 (inactive); in [12], 0.133 (inactive); in assay [13] it was -0.226 (inactive); in assay [14], -0.0839 (inactive); in [16], 0.383 (inactive).
For the compound `CO[C@@H]1COC(=O)CC=C[C@@H](C)[C@@H]2C=C[C@@H](O)[C@@H](COC(=O)CC=C[C@H]1C)O2`, the composite z-score in assay [1] is -0.42; in [2], 1.08; in assay [3] it was -0.0861; in [4], -0.251; in assay [5] it was -0.716; in assay [6] it was -0.688. Moreover, the composite z-score in assay [7] is -0.523; in assay [9] it was -0.176; in [10], -0.16; in [11], 1.44; in assay [15], -0.284; in assay [17] it was -0.19. For the same compound, the results for the composite z-score in [18], in [19] and in [20] were 1.29, 0.0667 and -0.0112, respectively. For the same compound, the z-score was -0.969 (inactive) in [8]; -1.85 (inactive) in assay [12]; -0.862 (inactive) in [13]; -0.562 (inactive) in [14]; -0.552 (inactive) in assay [16].
On to `CCOC(=O)[C@H](Cc1ccccc1)NC(=O)CCC1CC(OC(=O)NCc2ccc3c(c2)OCO3)CC2(CCCC(COC(=O)NCc3cccc(C(F)(F)F)c3)O2)O1` (stereo not given in full), for which the composite z-score in assay [1] is -0.353; in assay [2] it was 0.226; in assay [3], -0.0985; in [4], 0.0907; in [5], 0.981; in assay [6], 0.0527. For the same compound, the composite z-score in assay [7] was 0.481; in [9], 0.348; in [10], -0.0645; in assay [11], 1.35; in [15] it was 0.735; in [17], -0.0383. In addition, the values for the composite z-score in [18], in [19] and in assay [20] were 0.606, 1.11 and 0.0293, respectively. For the same compound, the z-score in assay [8] is -0.0878 (inactive); in assay [12] it was -0.594 (inactive); in [13], 0.926 (inactive); in assay [14], 0.287 (inactive); in assay [16] it was -1.29 (inactive).
